Molecules are shown by their SMILES. Activity calls are given as the source filed them. Rule for the calls: active = hit-call score of the fitted dose curve at least 0.9, where 1 is the maximum; inactive = score below 0.9.

The target in assay [1] is Bile acid receptor (Homo sapiens) (UniProt Q96RI1). The experiment in a line: ATG_IR1_CIS: Attagene CIS-FACTORIAL HepG2 Assay for human Nuclear Receptor Subfamily 1 Group H Member 4 (NR1H4), IR1 submotif (AID 2282946). The settings on record: IR1 reporter transcription, actives raise or lower the signal. Put shortly: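 Fluorescence of capillary-separated, HpaI-digested RT-PCR reporter products gave IR1-element mRNA induction in HepG2 cells 24 h after dosing. Endogenous transcription factors drove the cis-regulated reporters; activity was fitted bidirectionally against DMSO.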
Chain of Bile acid receptor (Homo sapiens) (Q96RI1 whole entry, looked up): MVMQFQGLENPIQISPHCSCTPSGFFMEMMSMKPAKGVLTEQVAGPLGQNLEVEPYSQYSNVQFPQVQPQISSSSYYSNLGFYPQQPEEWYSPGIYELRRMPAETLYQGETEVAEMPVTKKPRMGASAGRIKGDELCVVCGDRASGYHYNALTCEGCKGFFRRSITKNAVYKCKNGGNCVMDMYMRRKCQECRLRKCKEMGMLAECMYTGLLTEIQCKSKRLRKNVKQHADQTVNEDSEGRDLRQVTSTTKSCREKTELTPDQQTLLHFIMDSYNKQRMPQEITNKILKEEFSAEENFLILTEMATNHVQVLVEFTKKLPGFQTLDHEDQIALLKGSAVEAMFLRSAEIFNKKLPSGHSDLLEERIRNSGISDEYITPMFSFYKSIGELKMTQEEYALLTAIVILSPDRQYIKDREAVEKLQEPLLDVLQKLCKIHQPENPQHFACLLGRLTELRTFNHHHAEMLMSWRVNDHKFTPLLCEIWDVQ

Assay [2] can be described thus: ATG_ISRE_CIS: Attagene CIS-FACTORIAL HepG2 Assay for human Interferon Regulatory Factor 1 (IRF1) binding to an Interferon-Stimulated Response Element (ISRE) (AID 2282948). To be noted: HepG2 ISRE cis-reporter (Attagene), mRNA transcription readout; actives raise or lower the signal. The essentials: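 Multiplexed mRNA reporter readout in human liver HepG2 cells: cis-element-driven reporters transfected, compound added for 24 h, transcripts amplified, fluorescently labelled and sized by capillary electrophoresis; curve fitting bidirectional against DMSO.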

Assay [3] is described as follows: ATG_M_06_CIS: Attagene CIS-FACTORIAL HepG2 Assay for M06 Transcription Factor (Internal Marker) (AID 2282950). The settings on record: HepG2 Attagene CIS-FACTORIAL M06 internal marker reporter; actives raise or lower the signal. Put shortly:
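One of many multiplexed endpoints: HepG2 reporter mRNA after 24 h dosing, detected by RT-PCR and capillary electrophoresis fluorescence; gain or loss of signal analysed against DMSO.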

In assay [4] the target is Hypoxia-inducible factor 1-alpha (Homo sapiens) (UniProt Q16665). Description: ATG_HIF1a_CIS: Attagene CIS-FACTORIAL HepG2 Assay for human Hypoxia Inducible Factor 1 (HIF1A) (AID 2282951). The settings on record: HepG2 Attagene cis-factorial HIF1a reporter transcription; actives raise or lower the signal. Put shortly: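 RT-PCR/capillary electrophoresis fluorescence readout of reporter transcripts from endogenous-TF-driven cis elements in transfected HepG2 cells, 24 h exposure; activity fitted in both directions against DMSO controls.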
Chain of Hypoxia-inducible factor 1-alpha (Homo sapiens) (Q16665 whole entry, looked up): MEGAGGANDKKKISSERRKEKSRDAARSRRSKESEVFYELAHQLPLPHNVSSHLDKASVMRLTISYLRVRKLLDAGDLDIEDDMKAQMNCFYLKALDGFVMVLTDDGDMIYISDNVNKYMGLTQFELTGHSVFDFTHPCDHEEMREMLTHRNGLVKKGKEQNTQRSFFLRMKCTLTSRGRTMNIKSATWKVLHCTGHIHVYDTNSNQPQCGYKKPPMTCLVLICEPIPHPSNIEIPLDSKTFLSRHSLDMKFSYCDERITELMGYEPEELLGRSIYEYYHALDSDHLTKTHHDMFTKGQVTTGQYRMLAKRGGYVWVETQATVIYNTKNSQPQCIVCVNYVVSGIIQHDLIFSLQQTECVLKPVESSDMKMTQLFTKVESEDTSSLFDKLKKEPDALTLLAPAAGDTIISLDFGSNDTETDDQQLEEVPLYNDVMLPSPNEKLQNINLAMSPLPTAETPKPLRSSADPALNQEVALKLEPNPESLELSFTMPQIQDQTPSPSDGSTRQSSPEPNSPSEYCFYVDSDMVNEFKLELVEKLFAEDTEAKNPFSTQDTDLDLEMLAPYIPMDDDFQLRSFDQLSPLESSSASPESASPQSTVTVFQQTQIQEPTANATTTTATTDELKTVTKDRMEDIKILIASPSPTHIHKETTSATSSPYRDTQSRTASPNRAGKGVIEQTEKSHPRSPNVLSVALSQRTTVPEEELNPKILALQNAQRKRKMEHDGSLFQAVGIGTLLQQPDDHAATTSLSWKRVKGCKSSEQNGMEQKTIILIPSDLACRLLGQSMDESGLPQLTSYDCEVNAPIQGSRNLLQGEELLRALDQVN

Assay [5] has as its target Hepatocyte nuclear factor 6 (Homo sapiens) (UniProt Q9UBC0). The experiment in a line: ATG_HNF6_CIS: Attagene CIS-FACTORIAL HepG2 Assay for human Hepatocyte Nuclear Factor 6 (HNF6) (AID 2282952). To be noted: HepG2 Attagene cis-factorial HNF6 reporter transcription; actives raise or lower the signal. Put shortly: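 Using cis-element reporters in HepG2 liver cells, the assay tracks endogenous factor-driven transcription 24 h post-dosing. Signal comes from 6-FAM-labelled, HpaI-digested RT-PCR fragments, with gain or loss scored against DMSO.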

The target in assay [6] is Heat shock factor protein 1 (Homo sapiens) (UniProt Q00613). Description: ATG_HSE_CIS: Attagene CIS-FACTORIAL HepG2 Assay for human Heat Shock Transcription Factor 1 (HSE) (AID 2282953). To be noted: HepG2 HSE cis-reporter, Attagene RNA transcription; actives raise or lower the signal. Put shortly: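 Using HepG2 with transfected cis-driven reporter constructs, compound effects on endogenous factor activity are scored as reporter mRNA change at 24 h. Detection: RT-PCR, HpaI digestion, capillary electrophoresis; bidirectional fitting to DMSO.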
Chain of Heat shock factor protein 1 (Homo sapiens) (Q00613 whole entry, looked up): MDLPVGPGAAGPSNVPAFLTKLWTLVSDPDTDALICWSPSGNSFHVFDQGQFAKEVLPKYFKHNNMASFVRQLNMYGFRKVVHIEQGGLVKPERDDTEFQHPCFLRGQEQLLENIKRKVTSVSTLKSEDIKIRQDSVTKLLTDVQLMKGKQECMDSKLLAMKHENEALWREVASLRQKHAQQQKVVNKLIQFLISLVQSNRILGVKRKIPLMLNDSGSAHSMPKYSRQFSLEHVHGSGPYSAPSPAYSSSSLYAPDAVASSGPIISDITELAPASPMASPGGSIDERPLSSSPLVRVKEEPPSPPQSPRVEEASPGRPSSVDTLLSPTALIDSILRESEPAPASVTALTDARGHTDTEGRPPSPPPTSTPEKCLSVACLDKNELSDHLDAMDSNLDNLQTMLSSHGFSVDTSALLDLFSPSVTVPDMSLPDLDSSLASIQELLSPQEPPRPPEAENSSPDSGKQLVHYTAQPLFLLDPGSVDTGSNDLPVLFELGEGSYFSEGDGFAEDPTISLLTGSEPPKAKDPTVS

A short description of assay [7]: ATG_MRE_CIS: Attagene CIS-FACTORIAL HepG2 Assay for human Metal Responsive Element (MRE) (AID 2282954). The settings on record: HepG2 MRE cis-reporter transcription, Attagene multiplex; actives raise or lower the signal. Put shortly:
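RT-PCR/capillary electrophoresis readout of reporter mRNA, 24 h post-dosing, in HepG2 cells transfected with multiplexed cis-regulated reporter constructs. Gain or loss of signal fitted bidirectionally against DMSO baseline.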

Assay [8] in a line: ATG_PBREM_CIS: Attagene CIS-FACTORIAL HepG2 Assay for human Phenobarbital-responsive Enhancer Module (PBREM) (AID 2282955). To be noted: HepG2 PBREM cis-reporter, Attagene multiplexed transcription; actives raise or lower the signal. The essentials:
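Reporter mRNA read by RT-PCR, 6-FAM primer extension, HpaI digestion and capillary electrophoresis. Transfected HepG2 cells, 24 h compound exposure. Gain or loss of signal fitted bidirectionally relative to DMSO baseline.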

Assay [9] concerns the target Paired box protein Pax-6 (Homo sapiens) (UniProt P26367). Description: ATG_Pax6_CIS: Attagene CIS-FACTORIAL HepG2 Assay for human Paired Box 6 (PAX6) (AID 2282956). To be noted: HepG2 CIS-FACTORIAL PAX6 reporter transcription, RNA readout; actives raise or lower the signal. The essentials: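 Fluorescent RT-PCR products separated by capillary electrophoresis report PAX6-linked promoter mRNA in HepG2 cells 24 h post-dose. Curves fitted bidirectionally, DMSO as negative control.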

The nature of assay [10]: ATG_PXRE_CIS: Attagene CIS-FACTORIAL HepG2 Assay for human Pregnane X Receptor Element (PXRE) (AID 2282957). The settings on record: HepG2 Attagene CIS-FACTORIAL PXRE reporter, mRNA; actives raise or lower the signal. Put shortly:
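Using HepG2 transfected with multiple reporter transcription units, endogenous factor-driven transcription was scored as reporter mRNA after 24 h exposure.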

Assay [11] is described as follows: ATG_PPRE_CIS: Attagene CIS-FACTORIAL HepG2 Assay for human Peroxisome Proliferator-activated Response Element (PPRE) (AID 2282958). The settings on record: HepG2 PPRE cis-element reporter, Attagene transcription factor profiling; actives raise or lower the signal. Put shortly:
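Read-out: fluorescent reporter mRNA fragments resolved by capillary electrophoresis after RT-PCR. HepG2 cells carried transiently transfected PPRE-driven cis reporter constructs and were dosed for 24 h; gain or loss of signal fitted relative to DMSO.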

The nature of assay [12]: ATG_RORE_CIS: Attagene CIS-FACTORIAL HepG2 Assay for human RAR-related Orphan Receptor Element (RORE) (AID 2282959). To be noted: HepG2 Attagene cis-factorial RORE reporter, mRNA; actives raise or lower the signal. Put shortly:
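Readout: fluorescent reporter mRNA by RT-PCR plus capillary electrophoresis, 24 h after dosing transfected HepG2 cells. Endogenous transcription factor activity on a cis promoter element is measured. Gain or loss of signal fitted against DMSO.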

The target in assay [13] is Transcription factor Sp1 (Homo sapiens) (UniProt P08047). Description: ATG_Sp1_CIS: Attagene CIS-FACTORIAL HepG2 Assay for human Specificity Protein 1 (Sp1) (AID 2282961). To be noted: HepG2 Sp1 cis-reporter transcription, actives raise or lower the signal. Put shortly: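 Read-out: fluorescence of 6-FAM-labeled, HpaI-digested RT-PCR products separated by capillary electrophoresis. HepG2 cells carried transfected cis-element reporter units and were exposed to chemicals for 24 h; gain or loss of signal fitted relative to DMSO.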
Chain of Transcription factor Sp1 (Homo sapiens) (P08047 whole entry, looked up): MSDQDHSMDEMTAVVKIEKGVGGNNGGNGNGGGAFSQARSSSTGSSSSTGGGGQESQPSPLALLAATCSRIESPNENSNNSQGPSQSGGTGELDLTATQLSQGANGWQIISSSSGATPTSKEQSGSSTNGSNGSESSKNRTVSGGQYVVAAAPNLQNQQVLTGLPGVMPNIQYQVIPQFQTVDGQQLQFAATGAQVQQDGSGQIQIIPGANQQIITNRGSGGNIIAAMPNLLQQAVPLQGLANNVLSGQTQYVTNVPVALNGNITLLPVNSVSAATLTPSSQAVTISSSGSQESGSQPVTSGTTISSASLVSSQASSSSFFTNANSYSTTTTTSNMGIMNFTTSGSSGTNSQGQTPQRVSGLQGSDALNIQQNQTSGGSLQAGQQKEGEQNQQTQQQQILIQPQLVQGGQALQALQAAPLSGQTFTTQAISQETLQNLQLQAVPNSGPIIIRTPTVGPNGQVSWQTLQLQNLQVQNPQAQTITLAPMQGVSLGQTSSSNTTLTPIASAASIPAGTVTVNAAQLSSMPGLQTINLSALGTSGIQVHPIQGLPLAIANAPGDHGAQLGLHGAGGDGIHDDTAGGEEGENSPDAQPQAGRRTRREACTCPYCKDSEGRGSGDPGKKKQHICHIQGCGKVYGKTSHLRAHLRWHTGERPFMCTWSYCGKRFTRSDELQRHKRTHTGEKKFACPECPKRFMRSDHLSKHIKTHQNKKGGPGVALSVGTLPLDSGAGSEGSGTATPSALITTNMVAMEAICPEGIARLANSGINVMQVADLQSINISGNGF

Assay [14] in a line: ATG_SREBP_CIS: Attagene CIS-FACTORIAL HepG2 Assay for human Sterol Regulatory Element Binding (SREBP) (AID 2282962). The settings on record: HepG2 Attagene cis-factorial SREBP reporter, mRNA; actives raise or lower the signal. Put shortly:
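Endogenous factor activity is measured in HepG2 through multiplexed reporter units under cis-element control. Following a 24 h incubation, reporter transcripts are reverse-transcribed, PCR-amplified and sized by capillary electrophoresis; activity is fitted in both directions relative to DMSO.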

Assay [15] concerns the target Signal transducer and activator of transcription 3 (Homo sapiens) (UniProt P40763). Description: ATG_STAT3_CIS: Attagene CIS-FACTORIAL HepG2 Assay for human Signal Transducer and Activator of Transcription 3 (STAT3) (AID 2282963). The settings on record: HepG2, Attagene cis-factorial STAT3 reporter transcription; actives raise or lower the signal. Put shortly:
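Readout: fluorescent reporter mRNA fragments resolved by capillary electrophoresis. Setup: HepG2 transfected with MRTUs reporting endogenous transcription-factor activity, dosed 24 h. Gain or loss of signal fitted bidirectionally against DMSO control.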

Assay [16] can be described thus: ATG_TA_CIS: Attagene CIS-FACTORIAL HepG2 Assay for human TA Basal Promoter (AID 2282964). To be noted: HepG2 Attagene CIS-factorial TA basal promoter reporter; actives raise or lower the signal. The essentials: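 Transient MRTU transfection of HepG2 preceded 24 h compound exposure. Reporter mRNA levels were then read by RT-PCR with capillary electrophoresis, and this background-control endpoint was fitted bidirectionally to DMSO.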

Assay [17] is described as follows: ATG_M_32_CIS: Attagene CIS-FACTORIAL HepG2 Assay for M32 Transcription Factor (Internal Marker) (AID 2282949).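 Note: background control marker of the multiplexed CIS panel rather than a real target.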 To be noted: HepG2 Attagene cis-factorial M32 reporter, mRNA; actives raise or lower the signal. The essentials:
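Using DMSO as baseline, bidirectional curve fits were applied to reporter mRNA signals. These came from transiently transfected HepG2 cells exposed for 24 h, with RNA analysed by RT-PCR, FAM primer extension, HpaI digestion and CE.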

A short description of assay [18]: ATG_GRE_CIS: Attagene CIS-FACTORIAL HepG2 Assay for human Glucocorticoid Response Elements (GRE) (AID 2282947). The settings on record: HepG2 GRE cis-reporter, Attagene multiplex mRNA; actives raise or lower the signal. The essentials:
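Read-out: fluorescent reporter-transcript fragments separated by capillary electrophoresis after RT-PCR. Transiently transfected HepG2 cells carrying cis-element-driven reporter units were dosed for 24 h; gain or loss of signal fitted against DMSO control.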

Assay [19] is described as follows: ATG_Sox_CIS: Attagene CIS-FACTORIAL HepG2 Assay for human SRY-box transcription factor (SOX) (AID 2282960). To be noted: HepG2 Attagene cis-factorial SOX reporter, mRNA; actives raise or lower the signal. Put shortly:
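Read-out: fluorescent RT-PCR products of SOX1-linked reporter transcripts resolved by capillary electrophoresis, fitted bidirectionally against DMSO. Transiently transfected HepG2 cells, 24 h after chemical exposure, endogenous transcription factor activity.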

Chain of Paired box protein Pax-6 (Homo sapiens) (P26367 whole entry, looked up): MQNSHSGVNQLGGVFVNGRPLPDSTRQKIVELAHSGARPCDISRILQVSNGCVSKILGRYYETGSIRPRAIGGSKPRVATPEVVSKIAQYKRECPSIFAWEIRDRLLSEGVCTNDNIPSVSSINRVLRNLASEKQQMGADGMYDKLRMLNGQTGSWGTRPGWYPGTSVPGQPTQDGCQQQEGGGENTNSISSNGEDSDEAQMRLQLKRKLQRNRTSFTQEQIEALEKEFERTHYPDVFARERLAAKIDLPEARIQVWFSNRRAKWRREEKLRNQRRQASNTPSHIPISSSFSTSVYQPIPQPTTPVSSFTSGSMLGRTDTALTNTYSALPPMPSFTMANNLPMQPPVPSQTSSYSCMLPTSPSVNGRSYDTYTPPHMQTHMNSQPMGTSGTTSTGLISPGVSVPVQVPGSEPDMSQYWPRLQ
Chain of Signal transducer and activator of transcription 3 (Homo sapiens) (P40763 whole entry, looked up, the tested form may be a part): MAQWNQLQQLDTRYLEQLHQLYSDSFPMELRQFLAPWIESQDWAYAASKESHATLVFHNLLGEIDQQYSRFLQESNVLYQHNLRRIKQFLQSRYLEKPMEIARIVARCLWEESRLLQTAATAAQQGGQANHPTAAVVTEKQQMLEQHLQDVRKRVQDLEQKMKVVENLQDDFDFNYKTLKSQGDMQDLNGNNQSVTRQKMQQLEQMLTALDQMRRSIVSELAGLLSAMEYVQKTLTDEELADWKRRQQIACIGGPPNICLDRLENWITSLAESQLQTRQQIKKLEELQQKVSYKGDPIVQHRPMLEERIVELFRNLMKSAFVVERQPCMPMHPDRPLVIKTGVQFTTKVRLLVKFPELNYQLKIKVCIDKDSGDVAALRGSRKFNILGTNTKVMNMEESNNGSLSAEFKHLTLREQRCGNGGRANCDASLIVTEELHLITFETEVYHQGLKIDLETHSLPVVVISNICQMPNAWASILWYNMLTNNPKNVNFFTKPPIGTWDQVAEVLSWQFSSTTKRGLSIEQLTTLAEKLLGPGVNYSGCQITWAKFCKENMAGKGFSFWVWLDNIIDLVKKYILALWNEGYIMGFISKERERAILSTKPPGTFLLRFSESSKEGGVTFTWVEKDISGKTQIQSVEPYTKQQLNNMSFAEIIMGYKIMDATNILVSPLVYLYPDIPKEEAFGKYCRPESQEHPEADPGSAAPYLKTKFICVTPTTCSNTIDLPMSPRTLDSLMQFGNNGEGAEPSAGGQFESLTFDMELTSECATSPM
Chain of Hepatocyte nuclear factor 6 (Homo sapiens) (Q9UBC0 whole entry, looked up, the tested form may be a part): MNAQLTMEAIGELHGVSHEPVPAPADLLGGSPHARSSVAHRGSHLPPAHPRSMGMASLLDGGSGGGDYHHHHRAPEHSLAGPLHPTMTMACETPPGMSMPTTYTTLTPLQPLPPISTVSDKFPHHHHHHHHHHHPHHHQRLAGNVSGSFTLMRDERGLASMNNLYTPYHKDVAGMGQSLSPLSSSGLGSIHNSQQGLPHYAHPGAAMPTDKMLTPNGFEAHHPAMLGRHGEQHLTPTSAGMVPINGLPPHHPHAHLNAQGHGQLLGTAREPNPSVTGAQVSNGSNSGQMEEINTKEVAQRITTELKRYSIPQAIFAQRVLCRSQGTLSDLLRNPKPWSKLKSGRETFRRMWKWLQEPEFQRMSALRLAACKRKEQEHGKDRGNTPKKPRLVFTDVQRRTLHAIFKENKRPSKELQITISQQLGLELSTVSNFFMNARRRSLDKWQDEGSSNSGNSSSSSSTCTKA

For the molecule `COCCOCCOC`, the outcome in assay [1], in [2], in [3], in assay [4], in assay [5] and in [6] was inactive. Besides, the molecule was called inactive in assay [7], in [8], in assay [9], in assay [10], in assay [11] and in assay [12]. The molecule was called inactive in [13], in assay [14], in [15] and in assay [16].

In general, AC50 refers to the concentration giving half of the maximal activity seen. Regarding `CCOc1ccc2c(c1)C(C)=CC(C)(C)N2`, the call in assay [2], in assay [17], in assay [3], in assay [5], in assay [8] and in assay [14] was inactive. Also, in assay [15], the call was inactive. Further, the AC50 in [6] was 152 µM (active); in assay [7] it was 148 µM (active); in [9], 100 µM (active); in assay [10], 1.91 µM (active); in [11] it was 78.8 µM (active); in assay [12] it was 100 µM (active). Moreover, the AC50 was 78.9 µM (active) in assay [13] and 100 µM (active) in assay [16].

As for `COCCOC[C@H](CC1(C(=O)NC2CCC(C(=O)O)CC2)CCCC1)C(=O)Oc1ccc2c(c1)CCC2` (stereo partly specified), the call in assay [18], in assay [2], in assay [3], in assay [4], in assay [5] and in assay [6] was inactive. The molecule was classed as inactive in [7], in assay [8], in assay [9], in [11], in assay [12] and in assay [19]. For the same molecule, the molecule was called inactive in [13], in [14], in assay [15] and in assay [16]. Further, the AC50 in assay [10] was 20.2 µM (active).

As to `CCCCCCCC=O`, the result in [2], in assay [3], in assay [4], in assay [5], in [6] and in assay [7] was inactive. The call in [9], in assay [10], in [12], in assay [13], in assay [14] and in [16] was inactive. For the same molecule, in [15], the AC50 was 37.7 µM (active).

Consider `CC(=O)C(C)=CC1C(C)=CCCC1(C)C` (stereo unspecified), for which the molecule was called inactive in assay [18], in [2], in [17], in [3], in [4] and in assay [5]. Moreover, the call in [6], in assay [7], in assay [8], in assay [9], in [11] and in [13] was inactive. In addition, the result in assay [14], in assay [15] and in assay [16] was inactive. The AC50 in [10] is 22.9 µM (active).

For `COc1ccc(C)cc1N`, the call in [18], in assay [2], in [3], in assay [4], in assay [5] and in [6] was inactive. The outcome in assay [7], in assay [8], in assay [9], in assay [10], in assay [11] and in assay [12] was inactive. The molecule was called inactive in [19], in assay [13], in [14], in [15] and in assay [16].

`Cc1ccc(C(C)C)c(O)c1`: the result in assay [18], in assay [2], in assay [17], in assay [3], in [4] and in assay [5] was inactive. The molecule was classed as inactive in [6], in assay [7], in [8], in [9], in assay [11] and in assay [12]. In addition, the molecule was called inactive in assay [13], in assay [14], in [15] and in assay [16]. In [10], the AC50 is 34.5 µM (active).

The values above are taken from PubChem BioAssay (EPA / NIEHS).
